# Dicer inh: inhibitors of Dicer pre-microRNA processing, primary screen, biochemical, cat-ELCCA, chemiluminescence. Endoribonuclease Dicer (Homo sapiens), Q9UPY3. cat-ELCCA pre-miR-21 Dicer processing; stronger effect = higher value. z-score at 25 µM. hit rate 6% among 47,000. AID 1347074, 2019; in the data active = z-score above about 3, passing the limit was not always enough;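 note: plate controls were vehicle for no effect and no enzyme for full effect; higher signal means more uncleaved substrate so more Dicer inhibition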
# An asterisk follows results filed as active; ! = repeats disagree. This is one part of a sample in which hits are shown more often than they occur.
SMILES,Dicer inh
CCOC(=O)C(Cc1c(C)[nH]c2ccccc12)C(=O)OCC,1.9
COc1cccc(/C=N/NC(=S)NCCc2ccccc2)c1OC,-1.4
O=S(=O)(c1ccc2ccccc2c1)N1CCN(Cc2cc(Br)ccc2O)CC1,4.1*
CCOC(=O)c1c(C)n(-c2ccccc2)c2c1cc(O)c1ccccc12,-1.9
C/C(=N\Nc1c(Cl)cc(Cl)cc1Cl)c1oc(C)nc1C,3.2*
O=C(O)CSCC(=O)Nc1ccc2c(c1)OCCCO2,1.8
CCOC(=O)c1oc2nc(-c3ccccc3)cc(C)c2c1NC(=O)Nc1ccc(Cl)cc1,-1.5
O=C(Nc1ccc(Cl)cc1)N1CCN(c2ccccn2)CC1,1.9
COc1ccccc1OCc1nc(-c2ccc(Br)cc2)no1,0.47
COc1ccc(Nc2nc(-c3cccnc3)cs2)cc1,1.6
O=C(OCc1ccccn1)c1ccc(COc2ccc3ccccc3c2)o1,3*
CN(C)c1c(F)cc(C(=O)Nc2cc(C(F)(F)F)cc(C(F)(F)F)c2)cc1F,12
O=C(/C=C/c1cccs1)NC(=S)Nc1nc(-c2ccc(Cl)cc2)cs1,0.4
C=CCNc1nc2c(c(=O)[nH]c(=O)n2C)n1CCO,0.25
Clc1c(Cl)c(Cl)c(-n2cccc2)c(Cl)c1Cl,0.62
Nc1ccc(S(=O)(=O)NCc2ccco2)cc1,1.1
CCCCC(=O)Nc1nc2ccc(S(C)(=O)=O)cc2s1,1.5
CC1CN=C(SCc2ccccc2)N1 (centres undefined),1.1
COC(=O)c1cn(C(=O)c2cccs2)c2ccccc12,3*
O=C(Nc1ccccn1)c1cccc(C(=O)Nc2ccccn2)n1,3.5*
O=S(=O)(Oc1ccccc1)c1cc(Br)c(Br)s1,-1.3
Cc1ccc(Sc2ccc([N+](=O)[O-])cn2)cc1,-0.1
NC(=S)N/N=C/c1cn(-c2ccccc2)nc1-c1ccccc1,7
CC(C)OCC(O)Cn1c(NC2CCCCC2)nc2c1c(=O)[nH]c(=O)n2C (centres undefined),-1.3
CCC(Nc1n[nH]c(=O)[nH]c1=O)C(=O)OC (centres undefined),3.2*
SMILES,Dicer inh
O=C(O)c1cc(-c2cc(C(=O)O)c3ccccc3n2)nc2ccccc12,0.45
Cn1c(-c2ccc(Cl)cc2)cnc1NCc1ccccc1F,3.2*
CC(C)c1nnc(NC(=O)Cn2c(=O)oc3ccccc32)s1,0.6
O=C(NCC1CC1)Nc1ccc2c(c1)CCO2,1
Cn1c(NCc2ccccn2)nc2c1c(=O)n(Cc1cccc(Br)c1)c(=O)n2C,-0.09
C=C1SC(Nc2ccc(S(=O)(=O)N3CCCCC3)cc2)=NC12CCCCC2,-0.62
COc1ccc2[nH]c(=O)c(-c3ccccc3)c(O)c2c1,0.63
Cc1ccc(C2=CC(c3ccccc3)n3nc(NS(C)(=O)=O)nc3N2)cc1 (centres undefined),0.3
Cc1ccccc1Cn1c(-c2cncs2)nc2ccccc21,0.83
COc1ccc(CN2CCN(C3CC4CCC3C4)CC2)c(OC)c1 (centres undefined),0.29
O=C(O)CNC(=O)c1ccccc1Cl,-0.37
O=c1[nH]c2sc(-c3ccccc3)cc2c(=O)n1-c1ccccc1,2.1
Cc1ccc(C2CC(C(F)(F)F)n3ncc(C(=O)N4CCCCC4)c3N2)cc1 (centres undefined),3*
CCOC(=O)C(C(=O)OCC)c1ccc(OCc2ccccc2)cc1,1.6
Cc1noc(C(F)(F)F)c1-c1nc(-c2ccc(Cl)cc2)no1,0.53
Cn1c(SCC(=O)c2ccc(C(C)(C)C)cc2)nnc1-c1ccncc1,-0.42
CNC(=S)N/N=C/c1ccccc1Cl,-0.61
COc1ccc(Cc2nnc(SCc3ccccc3Cl)o2)cc1,0.68
O=C(CCCN1C(=O)S/C(=C/c2ccccc2)C1=S)Nc1ccccc1C(=O)O,1.1
O=C(NC(=O)c1ccccc1F)NN(Cc1c(F)cccc1Cl)c1ccccc1,-0.23
CCCCCSc1nnc(N)s1,4.6*
CC(c1ccccc1)n1c(OC(=O)N(C)C)nnc1SCC(=O)c1ccc2c(c1)OCCO2 (centres undefined),3.6*
COc1ccc(C2C(C#N)=C3N=C(N)c4ccccc4N3C3=C2C(=O)CCC3)cc1OC (centres undefined),0.07
O=C(NCCc1ccccn1)c1nc2ccccc2c(=O)[nH]1,0
Cc1ccc2nc(-c3ccccc3F)oc(=O)c2c1,0.12
Cc1cc(=O)[nH]c(SCc2cccc(Oc3ccccc3)c2)n1,-0.26
O=S(=O)(CS(=O)(=O)Oc1ccc(Cl)cc1Cl)Oc1ccc(Cl)cc1Cl,2.3
Cc1ccc2nc(C)cc(NCCO)c2c1,-1.1
O=C1CC(c2nc3ccccc3n2Cc2ccc(Cl)cc2)CN1c1ccccc1 (centres undefined),5.9*

# Screening results deposited in PubChem by Center for Chemical Genomics, University of Michigan.
